The source of these data is PubChem BioAssay (Tox21).

A number with no mark means an inactive call. Results filed as inconclusive are left out. The source made the active and inactive calls. Unless noted, calls come from the whole dose curve; as a rule, active = well fitted curve in the direction sought with a large enough effect in the repeat runs; inconclusive = weak or mixed curves; inactive = no such curve, though single readings can be large; an effect the other way counts as inactive or inconclusive.

The nature of experiment [1]: Caspase-3/7 induction in CHO-K1 cells by small molecules, qHTS assay (AID 1346980). Note: nearly all actives have a fitted effect of over 15% in size. The following applies: CHO-K1 caspase-3/7 induction, Caspase-Glo luminescence, 17 h; series mostly up to 92.4 µM. The gist of the method:
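Wild-type CHO-K1 cells exposed to compounds for 17hr at 37 C, 5% CO2. Caspase-3/7 activity then measured by Caspase-Glo 3/7 luminescence after 30min at room temperature.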
(In general: Quantitative high-throughput screening tests each substance at several concentrations.)

Experiment [2] is described as follows: Caspase-3/7 induction in HepG2 cells by small molecules, qHTS cell viability counter screen (AID 1346981). Note: nearly all actives have a fitted effect of over 30% in size. Note: potency is the fitted concentration of half-maximal effect. The conditions noted are these: CellTiter-Fluor fluorescence, 17 h; series mostly up to 92.4 µM. The gist of the method:
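Cell viability is measured as a cytotoxicity counter screen alongside the Caspase-Glo 3/7 readout in identical wells. Wild-type HepG2 cells are treated with test compounds for 16 hr at 37 C before CellTiter-Fluor addition and a 1-hr incubation.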

Experiment [3] deals with Nuclear receptor subfamily 1 group I member 2 (Homo sapiens) (UniProt O75469). The experiment can be described thus: Human pregnane X receptor (PXR) small molecule agonists, qHTS assay (AID 1346982). Note: nearly all actives have a fitted effect of over 35% in size. Note: potency is the fitted concentration of half-maximal effect. The following applies: PXR-Luc HepG2, CYP3A4 luciferase reporter, 24 h; series mostly up to 92.4 µM. The gist of the method:
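Cells: HepG2 stably carrying PXR-Luc. Medium held 5% charcoal-stripped FBS. Compounds in DMSO added after 5 hr plating, incubated 24 hr, then luminescence quantified with ONE-Glo.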

Experiment [4] has as its target Acetylcholinesterase (Homo sapiens) (UniProt P22303). As to the kind of experiment: Acetylcholinesterase (AChE) small molecule antagonists: colormetric cell-based qHTS assay (AID 1347395; calls by dose curve; note: nearly all actives have a fitted effect of over 30% in size; note: potency is the fitted concentration of half-maximal effect). The conditions noted are these: SH-SY5Y cells AChE activity, colorimetric (Ellman); series mostly up to 115 µM. The gist of the method:
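In this cell-based qHTS, attached SH-SY5Y cells were treated with test chemicals for 30 min, after which acetylthiocholine hydrolysis was followed by DTNB colour development over 90 min at 37 C.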

The target is the same in experiment [5]. The experiment can be described thus: Acetylcholinesterase (AChE) small molecule antagonists: enzyme-based qHTS assay (AID 1347397; calls by dose curve; note: nearly all actives have a fitted effect of over 55% in size; note: potency is the fitted concentration of half-maximal effect). The following applies: Potency: AChE enzyme activity inhibition; series mostly up to 115 µM. The gist of the method:
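Colorimetric DTNB read-out of thiocholine released from acetylthiocholine by recombinant human AChE (50 mU/mL as dispensed). Compounds were preincubated 30 min at RT before substrate/DTNB addition, with a 10 min RT reaction.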

Experiment [6] addresses Cytochrome P450 2D6 (Homo sapiens) (UniProt P10635). The experiment can be described thus: Cytochrome P450 Family 2 Subfamily D Member 6 (CYP2D6) small molecule antagonists: luciferase reporter qHTS assay (AID 1671196). Note: nearly all actives have a fitted effect of over 50% in size. Note: potency is the fitted concentration of half-maximal effect. The following applies: P450-Glo CYP2D6 enzyme assay, luciferin luminescence, 1 h; series mostly up to 115 µM. The method, boiled down:
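Enzyme and proluciferin substrate were first combined with test chemical for 10 min at room temperature. Adding NADPH regeneration solution started a 1 h reaction, stopped with luciferin detection reagent and read by luminescence 20 min later.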

Experiment [7] concerns the target Voltage-gated inwardly rectifying potassium channel KCNH2 (Homo sapiens) (UniProt Q12809). As to the kind of experiment: Human Ether-a-go-go-Related Gene (hERG) channel small molecule antagonists: fluorescence cell-based qHTS assay (AID 1671200). Note: nearly all actives have a fitted effect of over 50% in size. Note: potency is the fitted concentration of half-maximal effect. The following applies: hERG-U2OS cells, FluxOR thallium flux fluorescence; series mostly up to 76.8 µM. The method, boiled down: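 Cell line hERG-U2OS; dye FluxOR II, 1 h RT dark; Tl+ stimulus; ex 480/em 540 nm, read each second for 2 min.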
For orientation: hERG is a cardiac potassium channel; its block is linked to QT prolongation.

Experiment [8] deals with Cytochrome P450 3A4 (Homo sapiens) (UniProt P08684). As to the kind of experiment: Cytochrome P450 Family 3 Subfamily A Member 4 (CYP3A4) small molecule antagonists: luciferase reporter qHTS assay (AID 1671201). Note: nearly all actives have a fitted effect of over 50% in size. Note: potency is the fitted concentration of half-maximal effect. The conditions noted are these: P450-Glo CYP3A4 enzyme, luciferin luminescence, 1 h; series mostly up to 115 µM. The gist of the method: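 Room-temperature assay throughout: 10 min compound–enzyme/substrate preincubation, 1 h reaction after NADPH regeneration solution, 20 min detection. Luciferin formed from proluciferin substrate is quantified by luminescence.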
A general note: Reporter assays use an easily measured gene product as a stand-in for the process of interest.

In experiment [9] the target is Acetylcholinesterase (Homo sapiens) (UniProt P22303). The experiment can be described thus: Acetylcholinesterase (AChE) small molecule antagonists: fluorescence cell-based qHTS assay (AID 1347398; calls by dose curve; note: nearly all actives have a fitted effect of over 50% in size). The conditions noted are these: SH-SY5Y cells; Potency: AChE activity; series mostly up to 115 µM. The gist of the method: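 SH-SY5Y, 2,000 cells/well, attached overnight; cmpd 30 min 37 C; acetylthiocholine/Thiolite Green cocktail 40 min RT; fluorescence Ex/Em 490/520 nm.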

In experiment [10] the target is Cytochrome P450 2C19 (Homo sapiens) (UniProt P33261). The experiment can be described thus: Cytochrome P450 Family 2 Subfamily C Member 19 (CYP2C19) small molecule antagonists: luciferase reporter qHTS assay (AID 1671197). Note: nearly all actives have a fitted effect of over 65% in size. Note: potency is the fitted concentration of half-maximal effect. The following applies: P450-Glo CYP2C19 enzyme, luciferin luminescence, 1 h; series mostly up to 115 µM. The gist of the method: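 First, compounds are pinned into enzyme-substrate mix and held 10 min at room temperature. Second, NADPH regeneration solution is added and plates incubate 1 h at 37C. Third, detection reagent is added and luminescence read after 20 min.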

The target in experiment [11] is Cytochrome P450 2C9 (Homo sapiens) (UniProt P11712). The experiment can be described thus: Cytochrome P450 Family 2 Subfamily C Member 9 (CYP2C9) small molecule antagonists: luciferase reporter qHTS assay (AID 1671198). Note: nearly all actives have a fitted effect of over 50% in size. Note: potency is the fitted concentration of half-maximal effect. The following applies: P450-Glo CYP2C9 enzyme assay, luciferin luminescence; series mostly up to 115 µM. The method, boiled down:
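P450-Glo proluciferin substrate with CYP2C9 enzyme; 10 min RT preincubation, then NADPH regeneration 1 h at 37C; luciferin detection reagent 20 min RT, luminescence in relative luminescence units.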

Experiment [12] concerns the target Cytochrome P450 1A2 (Homo sapiens) (UniProt P05177). The experiment can be described thus: Cytochrome P450 Family 1 Subfamily A Member 2 (CYP1A2) small molecule antagonists: luciferase reporter qHTS assay (AID 1671199). Note: nearly all actives have a fitted effect of over 50% in size. Note: potency is the fitted concentration of half-maximal effect. The conditions noted are these: P450-Glo CYP1A2 enzyme, luciferin luminescence, 1 h; series mostly up to 115 µM. The gist of the method: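 Compounds were incubated with CYP1A2 and a luminogenic proluciferin substrate for 10 min at room temperature before the reaction was started with NADPH regeneration solution. After 1 h, detection reagent was added and light output, proportional to CYP activity, was recorded.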

The target of experiment [13] is Acetylcholinesterase (Homo sapiens) (UniProt P22303). As to the kind of experiment: Acetylcholinesterase (AChE) small molecule antagonists: enzyme-based qHTS assay with human liver microsomes (AID 1347399; calls by dose curve; note: nearly all actives have a fitted effect of over 60% in size). The following applies: Potency: qHTS inhibition; series mostly up to 115 µM. The gist of the method:
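Recombinant human AChE (50 mU/mL in the enzyme mix) and human liver microsomes (0.25 mg/mL final) were preincubated with compound and NADPH (0.25 mg/mL final) for 30 min at 37 C. Acetylthiocholine/DTNB was then added; thiocholine was read colorimetrically after 10 min at room temperature.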

For experiment [14], the target named is Nuclear receptor subfamily 1 group I member 2 (Rattus norvegicus) (UniProt Q9R1A7). As to the kind of experiment: Rat pregnane X receptor (rPXR) activation by small molecules, qHTS assay (AID 1346983). Note: nearly all actives have a fitted effect of over 20% in size. The conditions noted are these: rPXR luciferase reporter cells, One-Glo luminescence, 24 h; max activation: active compounds read high. The gist of the method:
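Cell-based rPXR activation assay: rPXR cells, 2,000 per well, rested 5hr at 37 C, then exposed to compounds in DMSO for 24 hr at 37 C. Luciferase activity read by One-Glo luminescence after 30 min at room temperature.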

Experiment [15] deals with Nuclear receptor subfamily 1 group I member 2 (Homo sapiens) (UniProt O75469). The experiment can be described thus: CYP3A4 induction through human pregnane X receptor (PXR) by small molecules, qHTS assay (AID 1346984). Note: nearly all actives have a fitted effect of over 40% in size. The conditions noted are these: DPX-2 HepG2 PXR, CYP3A4-luciferin luminescence, 24 h; series mostly up to 46.1 µM. The gist of the method: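 Quantitative HTS in DPX-2 cells, i.e. HepG2 transfected with PXR response element and CYP3A4-promoter luciferase. Compounds in DMSO incubated 24hr at 37C; then P450-Glo CYP3A4 substrate, 3uM final, 3hr; One-Glo luminescence.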

The target is the same in experiment [16]. The experiment can be described thus: Human pregnane X receptor (PXR) activation by small molecules, qHTS assay (AID 1346985). Note: nearly all actives have a fitted effect of over 40% in size. The following applies: DPX-2 HepG2 CYP3A4-luciferase, 24 h; series mostly up to 38.3 µM. The method, boiled down: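 DPX-2 cells (HepG2 co-transfected with a PXR response element and a CYP3A4-promoter luciferase construct) were seeded at 2,000 per well, rested 5 hr at 37C, then exposed to DMSO-dissolved compounds for 24 hr. Activation was read as luciferase luminescence.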
% is set by controls: 0 for no effect and ±100 for the full control effect.

Chain of Cytochrome P450 2C9 (Homo sapiens) (P11712 whole entry, looked up): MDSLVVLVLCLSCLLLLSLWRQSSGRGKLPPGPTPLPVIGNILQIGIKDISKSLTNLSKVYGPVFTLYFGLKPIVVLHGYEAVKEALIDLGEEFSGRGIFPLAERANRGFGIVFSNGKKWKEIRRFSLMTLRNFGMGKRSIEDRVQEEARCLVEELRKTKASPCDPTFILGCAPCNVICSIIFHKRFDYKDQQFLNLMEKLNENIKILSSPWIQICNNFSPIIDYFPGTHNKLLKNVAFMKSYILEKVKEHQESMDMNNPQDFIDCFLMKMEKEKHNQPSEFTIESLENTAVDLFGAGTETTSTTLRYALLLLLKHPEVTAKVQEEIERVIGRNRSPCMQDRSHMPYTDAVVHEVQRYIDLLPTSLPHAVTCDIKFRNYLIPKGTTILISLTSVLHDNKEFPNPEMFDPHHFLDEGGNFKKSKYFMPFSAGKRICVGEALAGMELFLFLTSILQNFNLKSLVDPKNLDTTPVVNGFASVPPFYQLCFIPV
Chain of Cytochrome P450 2C19 (Homo sapiens) (P33261 whole entry, looked up): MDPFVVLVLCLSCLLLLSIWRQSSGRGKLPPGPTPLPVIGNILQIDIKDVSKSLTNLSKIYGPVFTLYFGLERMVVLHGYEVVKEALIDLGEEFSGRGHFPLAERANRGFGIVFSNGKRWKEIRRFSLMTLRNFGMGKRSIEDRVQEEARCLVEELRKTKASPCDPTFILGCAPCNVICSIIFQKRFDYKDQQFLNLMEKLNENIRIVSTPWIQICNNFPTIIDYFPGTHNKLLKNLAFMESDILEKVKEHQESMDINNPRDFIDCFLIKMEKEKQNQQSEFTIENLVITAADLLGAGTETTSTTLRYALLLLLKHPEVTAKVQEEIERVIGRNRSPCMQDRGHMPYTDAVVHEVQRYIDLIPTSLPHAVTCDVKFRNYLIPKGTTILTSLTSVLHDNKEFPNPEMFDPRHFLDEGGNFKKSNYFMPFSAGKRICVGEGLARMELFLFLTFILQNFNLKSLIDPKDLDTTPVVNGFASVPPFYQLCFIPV
Chain of Cytochrome P450 1A2 (Homo sapiens) (P05177 whole entry, looked up): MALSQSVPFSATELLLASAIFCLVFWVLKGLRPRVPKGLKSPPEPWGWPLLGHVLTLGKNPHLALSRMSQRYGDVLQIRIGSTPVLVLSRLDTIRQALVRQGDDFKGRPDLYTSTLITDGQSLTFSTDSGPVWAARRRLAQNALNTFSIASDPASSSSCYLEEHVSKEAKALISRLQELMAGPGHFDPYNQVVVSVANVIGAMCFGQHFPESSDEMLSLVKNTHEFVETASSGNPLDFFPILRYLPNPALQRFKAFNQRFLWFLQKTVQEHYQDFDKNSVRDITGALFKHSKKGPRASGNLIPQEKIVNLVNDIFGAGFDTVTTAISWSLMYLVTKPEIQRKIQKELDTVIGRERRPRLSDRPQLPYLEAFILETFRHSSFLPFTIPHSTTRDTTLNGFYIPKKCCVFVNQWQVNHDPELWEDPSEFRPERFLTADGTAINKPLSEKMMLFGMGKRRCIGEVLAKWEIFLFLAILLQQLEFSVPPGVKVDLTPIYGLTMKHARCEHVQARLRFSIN
Chain of Cytochrome P450 3A4 (Homo sapiens) (P08684 whole entry, looked up): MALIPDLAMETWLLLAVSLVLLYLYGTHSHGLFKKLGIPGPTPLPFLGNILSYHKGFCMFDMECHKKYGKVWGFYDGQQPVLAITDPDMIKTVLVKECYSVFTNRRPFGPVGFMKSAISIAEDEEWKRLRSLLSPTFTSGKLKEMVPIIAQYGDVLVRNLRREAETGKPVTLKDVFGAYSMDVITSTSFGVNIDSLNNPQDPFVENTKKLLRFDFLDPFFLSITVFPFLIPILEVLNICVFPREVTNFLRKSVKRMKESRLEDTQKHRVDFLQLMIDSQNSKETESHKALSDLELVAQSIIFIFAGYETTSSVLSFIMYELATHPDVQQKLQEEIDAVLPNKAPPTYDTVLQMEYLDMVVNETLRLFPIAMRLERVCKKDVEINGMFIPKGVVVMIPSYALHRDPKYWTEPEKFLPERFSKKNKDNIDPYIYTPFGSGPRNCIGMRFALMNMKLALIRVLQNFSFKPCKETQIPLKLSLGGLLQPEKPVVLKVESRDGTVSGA
Chain of Cytochrome P450 2D6 (Homo sapiens) (P10635 whole entry, looked up): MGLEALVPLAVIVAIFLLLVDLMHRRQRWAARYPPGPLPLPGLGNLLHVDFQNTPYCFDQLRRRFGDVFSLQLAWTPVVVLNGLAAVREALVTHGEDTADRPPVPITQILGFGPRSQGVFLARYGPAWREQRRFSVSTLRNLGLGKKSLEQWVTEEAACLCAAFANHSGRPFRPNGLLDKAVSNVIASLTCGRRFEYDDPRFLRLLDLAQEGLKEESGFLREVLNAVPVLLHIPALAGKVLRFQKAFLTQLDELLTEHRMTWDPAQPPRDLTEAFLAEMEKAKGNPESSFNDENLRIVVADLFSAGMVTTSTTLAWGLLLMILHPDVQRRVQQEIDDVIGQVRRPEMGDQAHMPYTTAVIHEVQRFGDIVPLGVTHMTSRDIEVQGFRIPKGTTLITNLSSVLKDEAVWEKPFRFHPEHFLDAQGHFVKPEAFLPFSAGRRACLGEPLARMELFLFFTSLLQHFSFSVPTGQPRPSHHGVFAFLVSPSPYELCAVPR
Chain of Voltage-gated inwardly rectifying potassium channel KCNH2 (Homo sapiens) (Q12809 whole entry, looked up): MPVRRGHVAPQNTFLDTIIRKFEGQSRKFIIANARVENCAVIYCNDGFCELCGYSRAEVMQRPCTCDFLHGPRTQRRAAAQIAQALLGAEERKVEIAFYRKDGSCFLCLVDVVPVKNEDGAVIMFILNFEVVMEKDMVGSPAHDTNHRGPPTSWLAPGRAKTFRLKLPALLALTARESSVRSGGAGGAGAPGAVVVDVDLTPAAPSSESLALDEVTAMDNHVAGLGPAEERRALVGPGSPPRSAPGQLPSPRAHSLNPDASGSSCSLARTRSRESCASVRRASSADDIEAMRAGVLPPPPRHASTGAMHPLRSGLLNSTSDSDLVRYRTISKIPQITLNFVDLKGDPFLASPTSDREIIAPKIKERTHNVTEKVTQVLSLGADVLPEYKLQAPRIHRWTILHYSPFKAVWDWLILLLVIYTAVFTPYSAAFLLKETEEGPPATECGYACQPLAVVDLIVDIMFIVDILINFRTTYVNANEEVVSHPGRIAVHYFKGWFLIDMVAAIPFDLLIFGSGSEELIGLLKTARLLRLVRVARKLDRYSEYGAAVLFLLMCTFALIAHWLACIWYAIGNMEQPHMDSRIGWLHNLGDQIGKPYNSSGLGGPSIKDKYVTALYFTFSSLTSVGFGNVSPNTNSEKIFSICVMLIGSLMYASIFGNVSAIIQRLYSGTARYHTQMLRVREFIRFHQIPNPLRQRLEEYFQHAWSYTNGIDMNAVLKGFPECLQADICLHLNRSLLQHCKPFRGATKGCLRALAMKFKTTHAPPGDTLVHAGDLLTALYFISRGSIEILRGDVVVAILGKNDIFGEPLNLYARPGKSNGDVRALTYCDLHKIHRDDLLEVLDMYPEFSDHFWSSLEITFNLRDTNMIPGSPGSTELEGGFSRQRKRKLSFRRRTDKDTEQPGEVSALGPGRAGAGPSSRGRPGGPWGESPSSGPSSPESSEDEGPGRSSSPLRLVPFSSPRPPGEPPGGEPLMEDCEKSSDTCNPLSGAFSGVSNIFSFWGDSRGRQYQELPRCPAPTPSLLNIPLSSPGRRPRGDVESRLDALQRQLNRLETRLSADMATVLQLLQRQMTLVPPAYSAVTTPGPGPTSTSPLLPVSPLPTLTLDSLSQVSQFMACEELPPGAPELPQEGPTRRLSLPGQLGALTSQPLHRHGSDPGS
Chain of Acetylcholinesterase (Homo sapiens) (P22303 whole entry, looked up): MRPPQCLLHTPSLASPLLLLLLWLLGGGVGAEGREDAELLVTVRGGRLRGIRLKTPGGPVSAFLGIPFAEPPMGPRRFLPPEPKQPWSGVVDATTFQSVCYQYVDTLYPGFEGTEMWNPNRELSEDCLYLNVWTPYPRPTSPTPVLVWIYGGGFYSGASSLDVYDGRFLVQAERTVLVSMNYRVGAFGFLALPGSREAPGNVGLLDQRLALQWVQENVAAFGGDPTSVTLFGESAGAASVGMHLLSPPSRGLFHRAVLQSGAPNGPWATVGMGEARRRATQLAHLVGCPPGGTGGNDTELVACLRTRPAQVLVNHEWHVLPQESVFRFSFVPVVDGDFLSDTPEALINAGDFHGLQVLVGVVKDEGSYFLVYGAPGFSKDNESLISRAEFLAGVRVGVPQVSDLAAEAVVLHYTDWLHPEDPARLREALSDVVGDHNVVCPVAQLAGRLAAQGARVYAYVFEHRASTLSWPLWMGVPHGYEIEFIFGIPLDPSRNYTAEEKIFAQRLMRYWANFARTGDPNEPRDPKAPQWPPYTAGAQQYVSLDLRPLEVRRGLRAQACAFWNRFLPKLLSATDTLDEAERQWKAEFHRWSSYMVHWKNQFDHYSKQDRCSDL
Chain of Nuclear receptor subfamily 1 group I member 2 (Homo sapiens) (O75469 whole entry, looked up): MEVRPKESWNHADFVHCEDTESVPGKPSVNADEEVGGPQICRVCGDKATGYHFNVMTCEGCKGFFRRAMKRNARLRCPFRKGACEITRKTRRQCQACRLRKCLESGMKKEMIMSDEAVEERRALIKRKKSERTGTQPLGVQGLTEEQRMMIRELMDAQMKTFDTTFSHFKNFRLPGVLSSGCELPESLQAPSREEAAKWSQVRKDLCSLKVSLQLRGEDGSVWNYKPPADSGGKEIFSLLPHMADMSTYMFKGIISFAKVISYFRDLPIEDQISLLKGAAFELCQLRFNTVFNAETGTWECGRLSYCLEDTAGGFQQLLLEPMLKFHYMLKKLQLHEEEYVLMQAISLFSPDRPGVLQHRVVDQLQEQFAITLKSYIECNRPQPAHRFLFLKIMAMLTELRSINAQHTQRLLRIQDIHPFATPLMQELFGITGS

With `COc1ccc([N+](=O)[O-])cc1O`, the Potency entry in experiment [1], in [2], in [3], in experiment [4], in [5] and in experiment [6] was “inactive” throughout. Also, the Potency result in experiment [7] and in experiment [8] was “inactive” each time.
For the molecule `Nc1ccccc1C(=O)Oc1ccc2ccccc2c1`, the Potency entry in experiment [1], in experiment [2], in experiment [4], in experiment [5], in [9] and in [8] was “inactive” each time. The Potency in experiment [3] was 27.3 µM (active); in [10], 35.6 µM (active); in experiment [11], 20 µM (active); in [12] it was 14.2 µM (active).
With `CC(=O)[O-].CC(=O)[O-].[Hg+2]`, the Potency entry in experiment [1] was “inactive”. For the same molecule, the figures for the Potency in experiment [2] and in [7] were 19.3 µM (active) and 6.92 µM (active), respectively.
Turning to `Cc1ccc(OP(=O)(Oc2ccccc2)Oc2ccccc2)cc1`, the Potency result in [1], in [2], in experiment [6] and in experiment [8] was “inactive” in each case. Moreover, the Potency in experiment [3] is 13.9 µM (active); in [4], 20.3 µM (active); in experiment [5] it was 20.3 µM (active); in experiment [10] it was 3.22 µM (active); in [11] it was 6.42 µM (active).
`NNC(=O)c1ccccc1`: the Potency result in experiment [1], in experiment [2], in experiment [4], in [5], in [9] and in [13] was “inactive” throughout. In addition, the Potency entry in experiment [7] is “inactive”. The Potency in [3] is 31.5 µM (active); in experiment [10] it was 41 µM (active); in experiment [11], 41 µM (active); in experiment [12], 32.6 µM (active); in [8], 36.6 µM (active).
Take `CN(C)CCc1c[nH]c2ccc(O)cc12`: the Potency entry in [1], in experiment [2], in experiment [3], in experiment [4], in experiment [5] and in experiment [10] was “inactive” in each case. Besides, the Potency result in [12], in [7] and in experiment [8] was “inactive” in each case. Also, the Potency was 17.4 µM (active) in [6] and 24.6 µM (active) in experiment [11].
Take `COC(=O)N(C(=O)N1CO[C@@]2(C(=O)OC)Cc3cc(Cl)ccc3C2=N1)c1ccc(OC(F)(F)F)cc1`: the Potency result in [1], in experiment [2], in experiment [4], in [5], in [9] and in experiment [13] was “inactive” throughout. Moreover, the Potency entry in experiment [7] was “inactive”. In addition, the Potency in experiment [3] is 1.67 µM (active); in experiment [10] it was 0.154 µM (active); in experiment [11] it was 2.73 µM (active); in experiment [8] it was 2.44 µM (active).
Turning to `O=C(NC(=O)c1c(F)cccc1F)Nc1cc(Cl)c(OC(F)(F)C(F)F)c(Cl)c1`, the Potency entry in experiment [1], in [2], in experiment [3], in experiment [4], in experiment [5] and in experiment [9] was “inactive” in each case. Further, the Potency result in experiment [13], in experiment [6], in experiment [7] and in experiment [8] was “inactive” each time. The Potency in [10] is 79.6 µM (active); in experiment [11], 39.9 µM (active).
On to `N#CCCSCCC#N`, for which the Potency result in experiment [1], in [2], in [3], in experiment [4], in experiment [5] and in [13] was “inactive” in each case. Moreover, the Potency entry in experiment [6], in experiment [10], in [11] and in experiment [8] was “inactive” throughout.
For `CC(=O)O[C@H]1CC[C@@]2(C)C(=CC[C@@H]3[C@@H]2CC[C@]2(C)C(=O)CC[C@@H]32)C1`, the Potency entry in [1], in experiment [15], in experiment [16], in [4], in experiment [5] and in [9] was “inactive” each time. Moreover, the Potency result in [13], in [6], in experiment [12] and in experiment [8] was “inactive” in each case. Besides, the figures for the Potency in experiment [3], in experiment [10] and in experiment [11] were 54.5 µM (active), 31.7 µM (active) and 31.7 µM (active), respectively. In addition, in [14], the max activation was -1.42%.
